A selection: hits, their analogues and other compounds. The true share with any hit is near 6.9%.
IL-1B inflam inh = inflammasome signaling inhibition, IL-1 beta readout | activity change, % at 57.5 µM | AID 743279 | THP-1 LPS/ATP IL-1B secretion, AlphaLISA, 16 h; stronger effect = lower value | 360,000 compounds, 4.7% hits; in the data active = activity change below about -50%; inconclusive = mostly about -30% to -49%; note: % is set by controls: 0 for no effect and ±100 for the full control effect
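Secreted IL-1B measured by AlphaLISA bead assay after 16 h compound exposure of THP-1 cells; compounds (final up to 57.5 uM) added 1 h before LPS (250 ng/mL) and ATP (1.25 mM) stimulation; lower signal means less secretion.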
MCF10A rerep = inducers of DNA re-replication in MCF 10A breast cells; MCF 10A DNA re-replication, Hoechst nuclear intensity, 48 h; Potency, µM (titrated, usually from 46.1 µM), without a hit: at the top dose activity, positive = re-replication, most hits filed as activators; 350,000 compounds, 2.9% hits; note: potency is the fitted concentration of half-maximal effect; % of control where 0% means no effect; nearly all actives have a fitted effect of over 50% in size
Vif-A3G inh = blocks the Vif interaction with human APOBEC3G; Q9HC16; HeLa A3G-eYFP + Vif (tagged APOBEC3G with the HIV-1 protein that degrades it), YFP fluorescence, overnight; Potency, µM (series often up to 46.1 µM), for the others: top-dose activity, negative = active, most hits filed as inhibitors; 410,000 compounds, 0.076% hits; note: potency is the fitted concentration of half-maximal effect; % is set by controls: 0 for no effect and ±100 for the full control effect; nearly all actives have a fitted effect of over 60% in size
Target sequence (Q9HC16 whole entry, looked up): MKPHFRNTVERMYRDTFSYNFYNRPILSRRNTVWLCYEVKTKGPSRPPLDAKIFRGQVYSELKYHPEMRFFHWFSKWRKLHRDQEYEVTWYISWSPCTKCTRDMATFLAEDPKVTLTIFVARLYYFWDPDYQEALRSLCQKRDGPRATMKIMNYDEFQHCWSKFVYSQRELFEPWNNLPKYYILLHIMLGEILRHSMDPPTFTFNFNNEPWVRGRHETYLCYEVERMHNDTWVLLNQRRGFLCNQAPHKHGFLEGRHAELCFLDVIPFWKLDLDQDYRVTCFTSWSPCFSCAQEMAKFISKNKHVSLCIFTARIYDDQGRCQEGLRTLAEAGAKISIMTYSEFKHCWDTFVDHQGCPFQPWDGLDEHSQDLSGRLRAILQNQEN
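Read-out is eYFP fluorescence (Ex 488/Em 500-530) from Vif-expressing HeLa A3G-eYFP cells; more signal means A3G escaped Vif-mediated degradation. Cells plated overnight, compound pinned in, incubated overnight at 37 deg C.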
Giardia kill = Giardia lamblia killing; Giardia lamblia trophozoite viability; activity change, % at 7.66 µM, hits read low; 340,000 compounds, 0.15% hits; AID 540267; in the data active = activity change below about -80%; inconclusive = between about -30% and that limit;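 note: parasites exposed to compound for two days anaerobically before the ATP read; % is set by controls: 0 for no effect and ±100 for the full control effect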
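ATP-content bioluminescence gauges trophozoite survival. Cells (100/well) receive compound and incubate anaerobically for 48 hrs at 37 deg C; detection reagent follows for 15-30 min at room temperature.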
Vif-APOBEC3F blk = inhibitors of Vif-A3F interaction | HeLa A3F-eYFP + Vif (tagged APOBEC3F with the HIV-1 protein that degrades it), YFP fluorescence increase | Potency, µM (titrated, usually from 46.1 µM), inactives show top-dose activity, negative = active | 390,000 compounds, 0.2% hits; note: potency is the fitted concentration of half-maximal effect; % of control where 0% means no effect; nearly all actives have a fitted effect of over 65% in size
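HeLa cells stably expressing Vif plus C-terminally eYFP-tagged A3F were seeded, incubated overnight at 37 deg C, dosed with compound, incubated overnight again at 37 deg C. Yellow fluorescence (Ex 488/Em 500-530) reported blocked Vif-mediated A3F-eYFP degradation.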
SW480 rereplic = induces DNA re-replication in SW480 colon adenocarcinoma cells. Potency, µM (doses to about 46.1 µM), for the others: at the top dose re-replication activation, hits mostly activators. 340,000 compounds, 1.8% hits. SW480 DNA re-replication, Hoechst DNA content imaging, 48 h; note: potency is the fitted concentration of half-maximal effect; % of control where 0% means no effect; nearly all actives have a fitted effect of over 55% in size
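Compounds, transferred as 23 nL by pin tool, were incubated with cells for 48 hr; DNA content per nucleus was then quantified by Hoechst staining and fluorescence plate imaging.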
* = called active by the depositor; u = inconclusive; x = not tested or not shown; [ ] = dose if it differs, or a comment. Unless noted, calls come from the whole dose curve; as a rule, active = well fitted curve in the direction sought with a large enough effect; inconclusive = small, poorly fitted or top-dose-only effect, or another doubt; inactive = no such curve, though single readings can be large; an effect the other way counts as inactive or inconclusive.

SMILES	IL-1B inflam inh	MCF10A rerep	Vif-A3G inh	Giardia kill	Vif-APOBEC3F blk	SW480 rereplic
CC(C)/C=C(/C(=O)c1ccc(Cl)cc1Cl)n1cncn1	-71*	u	-10%	34	-1%	u
C=C(C)CSc1cc(C)c(C#N)c2nc3ccccc3n12	-21	5.8µM*	-8%	-15	11%	u
O=C(CC1C(=O)NCCN1C(=O)Nc1ccc(C(F)(F)F)cc1)Nc1ccc(F)cc1 (centres undefined)	u	u	-11%	-14	-6%	2%
COc1ccc(NC2=Nc3ccccc3N3C2=Nc2c(c(C)nn2-c2ccc(C)cc2)C3c2cccnc2)cc1 (centres undefined)	-8	4.6µM*	-1%	-9	-4%	2.9µM*
Cc1ccc2onc(CC(=O)N(C)c3ccccc3)c2c1	x	x	0%	x	5%	x
COC(=O)c1ccccc1NC1=C/C(=N\S(=O)(=O)c2ccc(C(=O)O)cc2)c2ccccc2C1=O	-90*	u	-1%	2	18%	2.9µM*
Cc1ccc(S(=O)(=O)N2CCCCC2)cc1NC(=O)CSc1nnc(N)s1	12	0.58µM*	1%	-13	-1%	-1%
O=C(CN1C(=O)C2CC=CCC2C1=O)OCC(=O)c1ccc(Cl)c([N+](=O)[O-])c1 (centres undefined)	-3	23µM*	-3%	-6	0%	u
COc1cc(NC(=O)c2ccc(Br)cc2)c(OC)cc1NC(=O)c1ccccc1	-2	u	-3%	u	-11%	-2%
CN1CCN(C(=O)c2ccc3c(=O)n(CCc4ccccc4)c(=S)[nH]c3c2)CC1	12	19%	-1%	8	-6%	-6%
Cc1c(C(=O)Nc2ccc(-c3nnc4n3CCCCC4)cc2)oc2c1ccc1ccccc12	-98*	u	-19%	-26	0%	u
CCc1nc2c(OCCC3CCCCC3)cccn2c1N(C)C(=O)c1ccc(C)cc1	-99*	x	u	x	x	x
COc1ccc(OC)c(NC(=O)Nc2ccc(Cl)cc2)c1	-66*	u	-2%	3	-3%	-1%
Cc1ccc(CN(C(=O)COc2cccc(Cl)c2)c2ccccn2)o1	x	x	-2%	x	-3%	x
CCOC(=O)[C@]12CCCC=C1N(Cc1ccco1)C(=O)[C@H](CC(=O)NCC13CC4CC(CC(C4)C1)C3)C2	-55*	x	x	x	x	x
Cc1nc(SCC(=O)NCC(F)(F)F)c2c(-c3cccs3)csc2n1	0	u	2%	-26	-7%	1%
COc1ccccc1CN(C)C(=O)c1ccccc1SCC(=O)N1CCCC1	-27	9%	0%	4	-9%	-9%
COc1ccc2o/c(=N/NC(=O)c3cccs3)c(C(N)=O)cc2c1	-62*	14%	11µM*	-11	u	2%
Cc1cccc(NC(=S)N(CCN(C)C)Cc2cc3cc(C)ccc3[nH]c2=O)c1	-65*	u	1%	-6	-20%	0%
O=c1c2ccccc2oc2cc(Br)ccc12	14	-2%	2%	-19	4%	4%
COc1ccc(C(=O)N(c2ccc(C)cc2)S(=O)(=O)c2ccc(C)cc2)cc1	x	x	-16%	x	-16%	x
O=C(N/N=C/c1cc(Br)cc(Br)c1O)c1cccc(S(=O)(=O)N2CCOCC2)c1	80	-2%	1%	-8	7%	0.65µM*
Cc1ccc(C(C2C(=O)CC(C)(C)CC2=O)C2C(=O)CC(C)(C)CC2=O)s1	-12	18µM*	-10%	0	x	0%
C=CCC[C@@H](Cc1ccc(F)cc1)C(=O)OC[C@H](C)NC(=O)[C@@H](CC=C)CC(=O)N(CCO)Cc1ccccc1	u	-10%	1%	-22	-1%	-2%
Cc1nn(C)c(C)c1N1C(=O)c2cccc3c(Br)ccc(c23)C1=O	-96*	27%	5%	-12	-18%	u
SMILES	IL-1B inflam inh	MCF10A rerep	Vif-A3G inh	Giardia kill	Vif-APOBEC3F blk	SW480 rereplic
CC(=O)N1CCN(c2ccc(NCc3ccco3)cc2)CC1	x	1%	2%	1	6%	17%
CC1CCN(S(=O)(=O)c2ccc3c(c2)c(=O)c(C(=O)NCCc2ccccc2)cn3C)CC1	x	x	3%	x	1%	x
CCCCc1ccc(C(=O)Nc2ccc3nc(N(CC)CC)cc(C)c3c2)cc1	x	x	0%	x	1%	x
COc1cccc(N2CCN(c3ncnc4c3c(-c3ccccc3)cn4-c3ccc(F)cc3)CC2)c1	x	x	0%	x	1%	x
COC(=O)c1cc2oc3ccccc3c2n1Cc1nc(-c2ccccc2Cl)oc1C	x	x	3%	x	5%	x
COc1ccc(CCNC(=O)c2cnc3sc(N4CCCC4)nn3c2=O)cc1OC	x	x	1%	x	1%	x
Cn1cc(C(=O)N/N=C/C(Br)=C\c2ccccc2)ccc1=O	-98*	u	u	-4	-25%	18µM*
CC(C)(C)c1ccc(/C=N/Nc2nncn2N)cc1	-23	12µM*	-9%	22	-6%	26%
CCOc1ccc2nc(N3CCCC(C(=O)NCCCOC)C3)sc2c1 (centres undefined)	x	x	-2%	x	7%	x
CCc1nnc(NC(=O)CCC(=O)NCc2ccc(OC)cc2)s1	15	2%	1%	4	3%	-22%
CCOC(=O)c1c(NC(=O)CSc2cn(CCNC(=O)c3c(F)cccc3F)c3ccccc23)sc2c1CCCC2	x	x	-1%	x	-10%	x
CC1=C(C)CS(=O)N(c2ccc(S(N)(=O)=O)cc2)C1 (centres undefined)	-93*	u	3%	27	10%	u
COc1ccc2c(=O)cc(-c3ccccc3F)oc2c1	-61*	0%	-3%	-21	2%	-6%
CCN1CCN(C(=O)c2ccccc2N(Cc2ccccc2)S(=O)(=O)c2ccc(C)cc2)CC1	-68*	-1%	0%	17	0%	12%
COc1cc2nc(Nc3cccc(C)c3)nc(N)c2cc1OC	x	x	-12%	x	u	x
O=C(Cn1sc2ccccc2c1=O)Nc1ccc(F)cc1	-104*	x	-12%	x	4%	x
CCc1ccc(NC(=O)c2ccc(F)c(S(=O)(=O)NCc3ccc(Cl)c(Cl)c3)c2)cc1	x	x	1%	x	-27%	x
CCOC(=O)COc1c(Br)cc(/C=C2\SC(=O)N(CC(=O)N3CCCC3)C2=O)cc1OC	-51*	0%	1%	12	-3%	-6%
O=C(NNc1ncc(C(F)(F)F)cc1Cl)c1c(Cl)cccc1Cl	19	6.5µM*	u	7	-6%	u
Cc1cc(C)cc(-n2c(SCC(=O)N3CCC(C)CC3)nc3c([nH]c4ccccc43)c2=O)c1	x	x	-1%	x	5%	x
CC(C)CCn1c(=O)c2sccc2n2c(CCCC(=O)NCCc3ccccc3)nnc12	x	x	-1%	x	-2%	x
COc1ccc(S(=O)(=O)n2cnc3cc(C)c(C)cc32)cc1	-6	0%	4%	-5	-9%	-3%[9.22 µM]
COc1ccc(C2/C=C\CN(S(=O)(=O)CC34CCC(CC3=O)C4(C)C)CC(=O)N2Cc2ccc(F)cc2)cc1 (centres undefined)	x	x	2%	16	x	x
COc1ccc(/C=C/C(=O)c2ccc3c(c2)OCO3)cc1OC	u	u	-9%	-17	8%	u
Cc1ccc(C(=O)N2CCN(c3ccc(NC(=O)c4ccc(Br)o4)cc3)CC2)cc1	-86*	13%	6%	-2	4%	-1%
